Laboratory results published in PubChem BioAssay AID1211 (NMMLSC, 2008).
Active and inactive are the calls of the source. No rule for the calls is given here.

molecular target: Estrogen receptor (Homo sapiens) (UniProt P03372); experiment: displacement of fluorescent estrogen from ERalpha – cell-based, Cos7 ERalpha-GFP, flow cytometry, primary screen (AID 1211); conditions: fluorescent ligand competition, at 10 µM, hits give high values;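 also: 0% = DMSO vehicle wells and 100% = no E2-Alexa633 signal left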
Sequence (P03372 whole entry, looked up): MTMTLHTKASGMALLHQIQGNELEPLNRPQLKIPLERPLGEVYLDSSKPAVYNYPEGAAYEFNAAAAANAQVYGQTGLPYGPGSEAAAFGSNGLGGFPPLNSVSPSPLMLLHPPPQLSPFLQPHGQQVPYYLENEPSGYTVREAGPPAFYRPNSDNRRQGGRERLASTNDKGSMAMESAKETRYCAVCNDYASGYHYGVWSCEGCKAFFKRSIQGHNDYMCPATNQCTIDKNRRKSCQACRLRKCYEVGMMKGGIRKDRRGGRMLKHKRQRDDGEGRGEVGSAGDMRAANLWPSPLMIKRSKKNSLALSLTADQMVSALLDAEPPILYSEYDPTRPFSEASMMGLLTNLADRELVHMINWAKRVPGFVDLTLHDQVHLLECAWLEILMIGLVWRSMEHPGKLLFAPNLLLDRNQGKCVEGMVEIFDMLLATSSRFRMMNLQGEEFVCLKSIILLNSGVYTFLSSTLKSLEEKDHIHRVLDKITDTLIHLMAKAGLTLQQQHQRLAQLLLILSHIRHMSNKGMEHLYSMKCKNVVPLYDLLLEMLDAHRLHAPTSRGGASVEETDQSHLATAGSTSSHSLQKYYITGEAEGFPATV

| SMILES | inhibition of ligand binding |
| --- | --- |
| O=C1CC(c2ccc3c(c2)OCO3)c2ccc3ccccc3c2N1 (stereo not drawn) | 0% (inactive) |
| CC1CCN(Cc2c(O)ccc3c4c(c(=O)oc23)CCC4)CC1 | 0% (inactive) |
| O=C(Oc1cccc(-c2cnc3ccccc3n2)c1)c1ccco1 | 12% (inactive) |
| Cn1c(SCC(=O)N2c3ccccc3CCc3ccccc32)nnc1-c1cc2ccccc2cc1O | 34% (inactive) |
| CCC1(CC)NC(=O)N(CC(=O)Nc2sc3c(c2C(N)=O)CCC3)C1=O | 38% (inactive) |
| Cc1cc(C(C)CO)cc(C(C)(C)C)c1O (stereo not drawn) | 21% (inactive) |
| COc1ccc(CNC(=O)COC(=O)c2cc(-c3ccco3)nc3ccccc23)cc1 | 20% (inactive) |
| COc1ccc2c(c1)c1c3n2CCNC3CCC1 (stereo not drawn) | 25% (inactive) |
| COc1cccc(-c2cc(C(=O)Nc3cc(C)nn3-c3ccccc3)no2)c1 | 30% (inactive) |
| Cc1noc(C)c1CSCC(=O)OCC(=O)Nc1sccc1C#N | 2% (inactive) |
| O=c1oc2cc(O)ccc2c2c1CCCC2 | 7% (inactive) |
| Cn1cccc1/C=C1\SC(=O)N(c2ccc(O)cc2)C1=O | 45% (inactive) |
| CCOC(=O)N1CCc2[nH]c3ccc(C)cc3c2C1 | 6% (inactive) |
| CCOC(=O)c1c(N)sc2c1CC(C)(C)NC2(C)C | 8% (inactive) |
| Cc1c(O)ccc2c3c(c(=O)oc12)CCCC3 | 0% (inactive) |
| O=C(O)c1ccc2c(c1)C1C=CCC1C(c1cc3c(cc1Br)OCO3)N2 (stereo not drawn) | 79% (active) |
| COc1ccc(NS(=O)(=O)c2ccc3c(c2)[C@H]2C=CC[C@H]2[C@@H](c2cccc(OC)c2OC)N3)cc1 | 0% (inactive) |
| Cc1nc2ccccc2n1-c1cc(C(C)(C)C)c(O)c(C(C)(C)C)c1 | 9% (inactive) |
| O=c1oc2cc(O)ccc2c2c1CCC2 | 0% (inactive) |

| SMILES | inhibition of ligand binding |
| --- | --- |
| CCOc1cc2c(cc1OCC)C(C(CC)CC)NCC2 (stereo not drawn) | 0% (inactive) |
| C=CCSC1=N/C(=C\C=C\c2ccco2)C(=O)S1 | 0% (inactive) |
| COc1cc([N+](=O)[O-])cc2c1NC(c1ccccc1Cl)C1CC=CC21 (stereo not drawn) | 0% (inactive) |
| CC1Cc2ccccc2N1C(=O)CSc1nnc(-c2ccc(S(=O)(=O)N3CCCC3)cc2)o1 (stereo not drawn) | 56% (inactive) |
| CCOc1cc2c(c([N+](=O)[O-])c1)NC(c1ccc(Br)cc1)C1CC=CC21 (stereo not drawn) | 0% (inactive) |
| COC(=O)c1ccc(C2Nc3ccc(/C(C)=N/NC(=O)C(OC)c4ccccc4)cc3C3C=CCC32)cc1 (stereo not drawn) | 0% (inactive) |
| Cc1cc(C)c2c(c1)NC(c1cc3c(cc1Br)OCO3)C1CC=CC21 (stereo not drawn) | 79% (active) |
| Cc1sc2ncnc(SCC(=O)NC(=O)NCc3ccco3)c2c1C | 19% (inactive) |
| COC(=O)c1ccc2c(c1)C1C=CCC1C(c1cccc([N+](=O)[O-])c1)N2 (stereo not drawn) | 10% (inactive) |
| O=[N+]([O-])c1ccc(Cl)c2c1C1C=CCC1C(c1ccccn1)N2 (stereo not drawn) | 53% (inactive) |
| CCCCc1cc(=O)oc2c(C)c(O)ccc12 | 0% (inactive) |
| CC(=O)c1ccc2c(c1)C1C=CCC1C(c1ccc(S(=O)(=O)N3CCOCC3)cc1)N2 (stereo not drawn) | 0% (inactive) |
| O=c1c(C(c2ccc(O)cc2)c2c(O)nc3n(c2=O)CCS3)c(O)nc2n1CCS2 | 7% (inactive) |
| Nc1ccc(-c2nc3c(Cl)c(N)ccc3[nH]2)cc1 | 14% (inactive) |
| O=C(c1cccs1)N1N=C(c2ccccc2)CC1c1ccc(O)cc1 (stereo not drawn) | 21% (inactive) |
| Cc1csc(C(C#N)C(=O)c2ccncc2)n1 (stereo not drawn) | 33% (inactive) |
| Cc1ccc2c(c1)[C@H]1OCC[C@H]1[C@@H](c1ccncc1)N2 | 34% (inactive) |
| COc1cccc(-c2[nH]nc3c2C(c2ccoc2)C(C#N)=C(N)O3)c1 (stereo not drawn) | 23% (inactive) |
| CSC(=O)CNC1(Cc2ccc(O)cc2)CCCCC1 | 11% (inactive) |
